Active and inactive are the calls of the source. The calls were made as follows: active = hit-call score of the fitted dose curve at least 0.9, where 1 is the maximum; inactive = score below 0.9.
These compounds were tested on Pro-epidermal growth factor (Homo sapiens) (UniProt P01133) (assay: LTEA_HepaRG_EGF: Life Technologies and Expression Analysis (LTEA) Assay for Epidermal growth factor (EGF) using HepaRG (AID 2283489)). Conditions: mRNA level, 48 h; actives raise or lower the signal.
Method: LTEA_HepaRG is a cell based, multiplexed-readout assay that uses HepaRG, a human liver cell line, with measurements taken at 48 hours after chemical dosing on a 96-well plate.LTEA_HepaRG_EGF is one of 102 assay component(s) measured in the LTEA HepaRG cell culture assay. It is a marker of Cell proliferation, survival, death.Data from the assay component LTEA_HepaRG_EGF was analyzed into 1 endpoint. This assay endpoint, LTEA_HepaRG_EGF, was analyzed with bidirectional fitting relative to DMSO as the negative control and baseline of activity. Using a type of inducible reporter, measures of mRNA induction for gain or loss-of-signal activity can be used to understand regulation of transcription factor activity. To generalize the intended target to other relatable targets, this assay endpoint is annotated to the growth factor intended target family, where the subfamily is EGF-like domain.
A total of 1060 chemcials from the ToxCast library were tested in eight-point concentration-response experiments. Cell culture and cytotoxicity assays were conducted at Thermo Fisher Scientific's Custom Services facility (Madison, WI). A single lot of human HepaRG cells (Thermo Fisher Scientific, Frederick, MD) was used for the cell culture experiments. 96-well format collagen type I coated plates of human HepaRG cells were prepared using established methods. Briefly, cryopreserved HepaRG cells were thawed, plated at a density of approximately 100,000 cells/well in HepaRG Thaw, Plate, and General Purpose media (HPRG770, Thermo Fisher Scientific), and incubated for 48 hours. 0.5% DMSO was selected as vehicle control to balance the requisite need of DMSO in HepaRG cultures to maintain differentiation (for example, baseline metabolism, proportions of hepatocytes vs. cholangiocytes), while enabling further hepatic receptor pathway activation (for example, PXR and CAR) in response to chemical exposure. 48 hours after plating, the culture medium was replaced with HepaRG Serum-Free Incudtion Media. Cells were exposed to each test chemical in duplicate and maintained in CO2 incubators for another 48 hours. Chemical plates were thawed to room temperature and 200x concentrations of treatment groups were prepared. 8-point conentration-reponse curves were made with the highest exposure at 100 uM, followed by half-log dilutions, all in 0.5% DMSO. Each test plate contained variouse controls, induction positive controls (1mM phenobarbital), cytotoxicity positive controls ([…] aflatoxin B1), vehicle controls (0.5% DMSO), and total lysis controls (0.5% DMSO). Cell morphology images were taken using an Essen IncuCyte FLR automated microscope, with six 96-well plates imaged in about 24 minutes. Images were captured and exported and JPEG files. Spent culture media was transfered to black-well plates for the LDH assay, and remaining media was sorted at -80 C for later use. Cells were treated with RLT buffer and frozen until shipped for gene expression analysis. Total RNA was isolated from the cell suspension in 75 uL of Buffer RLT (Qiagen, Germantown, MD 20874) by Quintiles/Expression Analysis (Durham, NC) using a custom isolation procedure. Total RNA from each plate well was transferred to a preamplification plate. Fluidigm's 96.96 Dynamic ArrayTM (Fluidigm, Amsterdam, the Netherlands) technology was used for gene expression analyses by quantitative reverse transcription polymerase chain reaction (qRT-PCR, performed by Quintiles/Expression Analysis, Durham, NC)89. Standard TaqManTM Assays (Applied Biosystems/ThermoFisher Scientific, Foster City, CA) were used to assess the expression of 93 genes selected based on their selectivity and sensitivity to important hepatic receptors known to be modulated by environmental chemicals; importance in human hepatocyte functionality; and hepatotoxicity. […]

| SMILES | outcome | AC50 |
| --- | --- | --- |
| CCN(C(=O)c1cc(C)cc(OC[C@H](C)Nc2ccncc2)c1)C(C)C | inactive | – |
| CN(C)c1ccc(Cc2ccc(N(C)C)cc2)cc1 | inactive | – |
| O=C(O)c1cccc(Oc2ccccc2)c1 | inactive | – |
| O=C(O)CC(O)C(=O)O (stereo not given) | inactive | – |
| C[C@](N)(Cc1ccc(O)c(O)c1)C(=O)O | inactive | – |
| CC(C)(O)c1coc(S(=O)(=O)NC(=O)Nc2c3c(cc4c2CCC4)CCC3)c1 | inactive | – |
| CC(C)=CCC/C(C)=C\CO | inactive | – |
| O=C(O)CCN(C1(C(=O)NO)CCCC1)S(=O)(=O)c1ccc(Oc2ccc(F)cc2)cc1 | inactive | – |
| Fc1ccccc1[C@@H](F)COC1CCC(Nc2ncnc3[nH]ncc23)CC1 (stereo not given in full) | – | 50 µM (active) |
| CC[C@H]1OC(=O)[C@H](C)[C@@H](O[C@H]2C[C@@](C)(OC)[C@@H](O)[C@H](C)O2)[C@H](C)[C@@H](O[C@@H]2O[C@H](C)C[C@H](N(C)C)[C@H]2O)[C@](C)(O)C[C@@H](C)C(=O)[C@H](C)[C@@H](O)[C@]1(C)O | inactive | – |
| COc1cccc(-c2ccc(/C=C\CN3CCCCCC3)cc2Cl)c1 | inactive | – |
| COc1ccc(-n2nc(C(F)F)cc2-c2ccc(S(C)=O)cc2)cc1 (stereo not given) | inactive | – |
| CC1(C)C(=O)N(Br)C(=O)N1Br | inactive | – |
| CCn1nc(Cc2ccccc2)cc1C1CCN(C[C@H]2C[C@H](N(C)[C@@H](C(=O)O)C(C)C)C[C@@H]2c2cccc(F)c2)CC1 | inactive | – |
| CCOC(=O)COc1ccc2c(c1)CC(NCC(O)c1cccc(Cl)c1)CC2 (stereo not given) | inactive | – |
| CN(C)c1ccc(N=NS(=O)(=O)O)cc1 | inactive | – |
| CCCCC(CC)COC(=O)c1ccc(C(=O)OCC(CC)CCCC)cc1 (stereo not given) | inactive | – |
| CC(C)=CCCC(C)=CC=O | inactive | – |
| CNS(=O)(=O)c1cc(C(=O)N2CCC(CCN3C4CCC3CC(n3c(C)nc5ccccc53)C4)(c3cccc(F)c3)CC2)c(Cl)cc1F (stereo not given) | inactive | – |
| CC(C)CCCCCCCOC(=O)CCCCC(=O)OCCCCCCCC(C)C | inactive | – |

| SMILES | outcome | AC50 |
| --- | --- | --- |
| Cn1cnc([N+](=O)[O-])c1Sc1ncnc2nc[nH]c12 | inactive | – |
| CCCCCCc1ccc(O)cc1O | inactive | – |
| CCCCCCCCCCCCCCCO | inactive | – |
| Cc1ccc(C)c(O)c1 | inactive | – |
| CCOCCO | inactive | – |
| Cn1c(=O)c2c(ncn2C)n(C)c1=O | inactive | – |
| C=CC(=C)CCC=C(C)C | inactive | – |
| C=CCCCCCCCCC(=O)O | inactive | – |
| CC(=O)OCCC(C)C | inactive | – |
| CCOc1cccc(-n2cc(C(=O)N3CCN(c4cc(C(=O)O)c5ccccc5c4)CC3)nc2-c2ccc(C)cc2)c1 | – | 88 µM (active) |
| Cc1ccc(S(=O)(=O)O)cc1C | inactive | – |
| O=C1OC(=O)C2C3C=CC(C3)C12 (stereo not given) | inactive | – |
| O=C(O)c1cc(N=Nc2ccc(S(=O)(=O)Nc3ccccn3)cc2)ccc1O | inactive | – |
| CCCCC(CC)COC(=O)CCCCCCCCC(=O)OCC(CC)CCCC (stereo not given) | inactive | – |
| CNCc1ccc(NC(=O)c2c[nH]c3c2C(=O)CCC3)cc1 | inactive | – |
| COc1ccc2sc(C(=O)Nc3nnn[nH]3)c(OC(C)C)c2c1 | – | 22 µM (active) |
| CCCCCCCCO | inactive | – |
| O=C(O)c1cccc(N(Cc2cccnc2)c2ccc(OC(F)F)c(OC(F)F)c2)c1 | inactive | – |
| CCCC(=O)OCC | inactive | – |
| COCCOc1cc2cc(C(=O)NC3CCN(C(C)C)CC3)n(CC(=O)Nc3ccc(Cl)cn3)c2cn1 | inactive | – |
